Test results published in PubChem BioAssay (EPA / NIEHS).
Values joined by “and” are separate entries in the source; they are usually repeats but may differ in a detail not shown here. Identical values can stand only once. More than one record can exist for a structure, and the calls need not agree. Active and inactive are the calls of the source. How the source made its calls: active means hit-call score of the fitted dose curve at least 0.9, where 1 is the maximum; inactive means score below 0.9.

Read-out: Matrix Metallopeptidase 1 (MMP1), MMP1 (gene 4312)
Assay: BSK_BF4T_MMP1: BioMAP Diversity Plus: BF4T Assay for Matrix Metallopeptidase 1 (MMP1) Biomarker Activity (AID 2284270)
Conditions: primary human bronchial epithelial cells with fibroblasts
Method: BSK_BF4T is a cell-based, multiplexed-readout assay that uses bronchial epithelial cells and dermal fibroblasts, a human vascular primary cell, with measurements taken at 24 hours after chemical dosing in a microplate: 96-well plate.BSK_BF4T_MMP1 is an assay component measured in the BSK_BF4T assay. It measures MMP-1 antibody related to regulation of gene expression using ELISA technology.Data from the assay component BSK_BF4T_MMP1 was analyzed at the endpoint, BSK_BF4T_MMP1, in the positive analysis fitting direction relative to DMSO as the negative control and baseline of activity. Using a type of binding reporter, gain or loss-of-signal activity can be used to understand protein changes. To generalize the intended target to other relatable targets, this assay endpoint is annotated to the 'protease' intended target family, where the subfamily is 'matrix metalloproteinase'.
The levels of cell surface (or secreted, indicated by the prefix "s") biomarker endpoints were measured by ELISA. Overt cytotoxicity to cells in confluent adherent cultures (all systems other than the BT system) was assessed by measuring total protein levels using sulforhodamine B (SRB) staining in parallel cultures at the time of biomarker measurements, indicated as SRB endpoints. For proliferation assays for adherent cell types, individual cell types are cultured at sub-confluence and relative cell numbers quantified by SRB staining at time points optimized for each system (48 h: 3C and CASM3C systems; 72 h: BT and HDF3CGF systems; 96 h: SAg system). SRB was performed by staining cells with 0.1% SRB after fixation with 10% TCA and reading wells at 560 nm.Viability and proliferation of PBMC (T cells) was quantified by Alamar Blue reduction for the SAg and BT systems. For PBMC viability (referred to as PBMC Cytotoxicity within the assay endpoint names), cells were plated (75,000/well in a 96-well plate) and then chemical samples added for 1 h before addition of activators, SEB and TSST-1 (20 ng/mL final concentration each). Cells were incubated for 90 h. Then, Alamar Blue (20 uL/well) (Invitrogen, Cat DAL1100) was added for 6 h, and the plates were read with a fluorescence microplate reader at 546/580 nm (excitation/emission). For PBMC proliferation, cells were plated and activated as above but incubated for only 16 h prior to addition of Alamar Blue. Plates were read after 6 h.

| Compound | outcome | AC50 |
| --- | --- | --- |
| OCC(F)(F)C(F)(F)C(F)(F)C(F)(F)C(F)(F)C(F)(F)F | inactive |  |
| O=P(O)(O)OCCC(F)(F)C(F)(F)C(F)(F)C(F)(F)C(F)(F)C(F)(F)F | inactive |  |
| O=C(O)C(F)(F)C(F)(F)C(F)(F)C(F)(F)C(F)(F)C(F)(F)C(F)(F)C(F)(F)C(F)(F)C(F)F | inactive | 49.7 µM (active) |
| C=CC(=O)OCC(F)(F)C(F)(F)C(F)(F)C(F)(F)COC(=O)C=C | inactive |  |
| CCO[Si](CCC(F)(F)C(F)(F)C(F)(F)C(F)(F)C(F)(F)C(F)(F)F)(OCC)OCC | inactive |  |
| O=C(Cl)C(F)(F)C(F)(F)C(F)(F)C(F)(F)C(F)(F)C(F)(F)C(F)(F)C(F)(F)F | inactive | 55.2 µM (active) |
| FC(F)(I)C(F)(F)C(F)(F)C(F)(F)I |  | 51.2 µM (active) and 48.6 µM (active) and 50.2 µM (active) |
| C=C(C)C(=O)OCC(F)(F)C(F)(F)C(F)(F)C(F)(F)C(F)(F)C(F)(F)C(F)(F)F | inactive |  |
| O=C(O)C(F)(OC(F)(F)C(F)(OC(F)(F)C(F)(F)C(F)(F)F)C(F)(F)F)C(F)(F)F (stereo not given) | inactive |  |
| O=C(O)C(F)(F)C(F)(F)C(F)(F)C(F)(F)C(F)(F)C(F)(F)C(F)(F)C(F)(F)C(F)(F)C(F)(F)C(F)(F)C(F)(F)C(F)(F)F | inactive |  |
| FC(F)(F)C(F)(F)C(F)(F)C(F)(F)CCI | inactive |  |
| O=C(O)C(F)(OC(F)(F)C(F)(OC(F)(F)C(F)(OC(F)(F)C(F)(F)C(F)(F)F)C(F)(F)F)C(F)(F)F)C(F)(F)F (stereo not given) | inactive |  |
| O=C(O)C(F)(F)C(F)(F)C(F)(F)F | inactive |  |
| OCC(F)(F)C(F)(F)C(F)(F)C(F)F | inactive |  |
| O=C(CC(=O)C(F)(F)C(F)(F)F)C(F)(F)F | inactive |  |
| FC(F)(F)C(F)(F)C(F)(F)CI | inactive |  |
| C=C(C)C(=O)OCC(F)(F)C(F)(F)C(F)(F)F | inactive |  |
| FC1CC(F)(F)C(F)(F)C1(F)F (stereo not given) | inactive |  |
| C=C(C)C(=O)OCCC(F)(F)C(F)(F)C(F)(F)C(F)(F)C(F)(C(F)(F)F)C(F)(F)F | inactive |  |

| Compound | outcome | AC50 |
| --- | --- | --- |
| O=S(=O)(OCCOC(F)(F)F)C(F)(F)F | inactive |  |
| OCCCC(F)(F)C(F)(F)C(F)(F)F | inactive |  |
| FC(F)(F)C(F)(F)C(F)(F)C(F)(F)C(F)(F)C(F)(F)C(F)(F)I | inactive |  |
| O=C(O)C(F)(F)C(F)(F)F | inactive |  |
| OCC(F)(F)C(F)(F)C(F)(F)F | inactive |  |
| COC(=O)CCC(F)(F)C(F)(F)C(F)(F)C(F)(F)F | inactive |  |
| FC(F)(F)C(F)(F)C(F)(F)C(F)(F)C(F)(F)C(F)(F)C(F)(F)Br | inactive |  |
| FC(F)(F)C(F)(F)C(F)(F)N(C(F)(F)C(F)(F)C(F)(F)F)C(F)(F)C(F)(F)C(F)(F)F | inactive |  |
| Cc1ccc(S(=O)(=O)OCC(F)(F)C(F)(F)C(F)(F)C(F)(F)C(F)(F)C(F)F)cc1 | inactive |  |
| FC(F)(F)C(F)(F)CNCC(F)(F)C(F)(F)F | inactive |  |
| O=C(O)C(F)(F)C(F)(F)OC(F)(F)F | inactive |  |
| C=CC(=O)OCC(F)(F)C(F)(F)C(F)(F)C(F)(F)C(F)(F)C(F)(F)C(F)(F)F | inactive |  |
| FC(F)(F)C(F)(F)C(F)(F)C(F)(F)C(F)(F)C(F)(F)C(F)(F)C(F)(F)CCS | inactive |  |
| OCCCC(F)(F)C(F)(F)C(F)(F)C(F)(F)C(F)(F)C(F)(F)C(F)(F)F | inactive | 46.8 µM (active) |
| FC(F)(Br)C(F)(F)C(F)(F)C(F)(F)C(F)(F)C(F)(F)Br | inactive |  |
| FC(F)(F)C(F)(F)C(F)(F)C(F)(F)C(F)(F)C(F)(F)CCS | inactive |  |
| CC(C)(C)C(=O)CC(=O)C(F)(F)C(F)(F)C(F)(F)F | inactive |  |
| O=C(O)C(F)(F)C(F)(F)C(F)(F)C(F)(F)F | inactive |  |
